H9c2 protect: cardioprotection against H2O2-induced cell death, primary screen, uHTS, H9c2 cells, ATPLite luminescence. protection from H2O2 cell death, % at 20 µM. hit rate 0.63% among 360,000. AID 588492, 2011. H9c2 cardiomyocytes, H2O2 injury protection, 2 h;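 active means compounds giving at least 50% protection of heart cells from peroxide-induced death in the single-dose screen, raw or plate-pattern-corrected value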;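 further: 0% = DMSO wells with peroxide and 100% = DMSO wells without peroxide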
KCC2 mod: KCC2 cotransporter modulators, thallium flux, primary screen, cell-based, HEK293 KCC2, FluoZin-2 fluorescence, MLSMR | Solute carrier family 12 member 5 (Homo sapiens), Q9H2X9 | KCC2 cells, thallium flux FluoZin-2 fluorescence | B-score of Tl+ flux slope (higher = more flux/activation; lower = inhibition) at 10 µM | hit rate 2.2% among 190,000;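 active means thallium flux slope and its plate-corrected score both differing from the plate sample mean at a set confidence after two filtering rounds, in either direction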;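 further: slope of fluorescence scaled to starting intensity during 10 to 20 s after thallium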
PHOSPHO1 block: PubChem AID 1565; recombinant PHOSPHO1, absorbance phosphatase assay; hit rate 1.1% among 290,000; inhibition, % at 13.3 µM; Phosphoethanolamine/phosphocholine phosphatase (Homo sapiens), Q8TCT1; in the data active means inhibition above about 60%
Target sequence (Q8TCT1 whole entry, looked up): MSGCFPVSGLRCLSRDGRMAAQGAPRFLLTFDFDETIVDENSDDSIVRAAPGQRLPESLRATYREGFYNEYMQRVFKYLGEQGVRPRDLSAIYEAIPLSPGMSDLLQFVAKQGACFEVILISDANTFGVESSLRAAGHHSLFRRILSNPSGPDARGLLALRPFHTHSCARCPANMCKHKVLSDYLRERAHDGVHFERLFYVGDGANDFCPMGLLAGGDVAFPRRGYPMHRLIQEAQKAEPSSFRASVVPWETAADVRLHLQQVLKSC
Calb FLC: C. albicans growth inhibition with fluconazole, primary screen, CaCi-2 strain, Alamar Blue fluorescence; C. albicans CaCi-2 (fluconazole-resistant clinical isolate) + fluconazole, 48 h; growth inhibition, % (no concentration beside the values); AID 1979, 2009; hit rate 0.57% among 300,000;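 active means growth inhibition above about 58% in most replicates, limit read from the data, passing the limit was not always enough; inconclusive means exactly half the replicates above a set limit; inactive means most replicates below a set limit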;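 further: all wells also contain fluconazole at 8 µg/ml as a sub-toxic cotreatment; 0% = median of DMSO wells and 100% = median of geldanamycin control wells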
Efflux pump mplx: inhibitors of Candida efflux pumps in yeast, primary screen, S. cerevisiae, Nile Red, multiplex; S. cerevisiae Candida pump triplex; inhibition, % at 10 µM; hit rate 0.44% among 330,000;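 active means plate passing quality check with inhibition over a set limit, or well fluorescence over plate mean plus 4 SD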;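 further: Nile Red retained in pooled yeast measured as flow cytometry median fluorescence; 0% = buffer negative control and 100% = Enniatin B positive control; higher means more Nile Red kept so more efflux inhibition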
Numbers without * were called inactive; i = inactive; ? = inconclusive; nt = no result given. Only some compounds are listed: those with a hit (about 3.3% of all), similar ones and a draw of the others.

SMILES | H9c2 protect | KCC2 mod | PHOSPHO1 block | Calb FLC | Efflux pump mplx
O=S(=O)(c1ccc(-c2ccon2)s1)N1CCN(CCN2CCOCC2)CC1 | 1.6 | -0.146 | 17.1 | -4.4 | 0.2
CCN(CC)c1ccc(NC(=O)Cn2cc3c(n2)CCC(C)C3)c(C)c1 (configuration not stated) | -17.0 | 0.63 | 82.6* | 0.3 | 0.5
COc1cc(/C=C/C(=O)CC(=O)/C=C/c2ccc(O)c(OC)c2)ccc1O | 75.1* | i | -11.2 | nt | 1.3
NC(=O)c1nsc(C(=O)N(Cc2ccco2)C(C(=O)NCc2ccc(F)cc2)c2ccc(O)cc2)c1N (configuration not stated) | 53.7* | nt | 23.7 | -2.2 | -0.1
Cn1cc([N+](=O)[O-])c(C(=O)NC2CCCCCCC2)n1 | -2.5 | nt | 8.2 | 11.8 | -0.1
O=C(NCc1n[nH]c(=S)n1-c1ccc(F)cc1)c1ccc(S(=O)(=O)N2CCCC2)cc1 | 7.5 | -0.0329 | 96.2* | 0.7 | -0.1
COC(=O)c1c(NC(=O)c2nn(C)cc2Cl)sc2c1CCCC2 | 3.8 | -0.63 | 5.7 | -2.5 | 0.3
C=CCn1cnc2c(c1=O)c1nc3ccccc3nc1n2/N=C/c1cc(OC)c(OC)c(OC)c1 | 64.9* | -1.03 | -12.0 | -2.5 | 0.1
CC(C(=O)NCCCc1ccccc1)n1cccc1C(=O)c1ccccc1 (configuration not stated) | -5.8 | nt | 69.7* | 32.2 | 0.1
Cc1cc(NC(=O)COC(=O)Cn2[nH]c(=O)c3ccccc3c2=O)c([N+](=O)[O-])cc1C | 92.7* | nt | nt | nt | 0.0
COC(=O)C1=C(C)N(c2ccc(Cl)cc2)/C(=C/c2ccc(O)cc2)C1=O | 7.0 | -0.303 | 23.6 | 14.4 | 0.0
O=C(CN1CCN(S(=O)(=O)c2cccc(Br)c2)CC1)N1CCCCC1 | -0.8 | nt | nt | nt | -0.2
COc1ccccc1/C=C1\SC(=S)N(CCC(=O)NNC(=O)c2ccccc2O)C1=O | 59.9* | nt | 52.7 | -6.2 | -0.5
CCc1cc2c(-c3ccccc3)cc(=O)oc2cc1OC(C)C(=O)O (configuration not stated) | 3.2 | nt | 29.0 | 6.6 | 0.1
S=C(Nc1ccccc1)Nc1nc2ccccc2n1CCOc1ccc(Cl)cc1 | 1.2 | 3.05 | -9.7 | 92.0* | 1.3
COc1ccc(-c2ccc(C(=O)Nc3ccc4c(c3)OCO4)c3occc23)c(C)c1 | -11.4 | nt | nt | nt | nt
Cc1cc2ccccn2c1C(=O)c1ccccc1F | -8.1 | nt | 15.1 | -9.7 | 0.0
COc1ccc(N(CC(=O)Nc2cccnc2)S(=O)(=O)c2ccccc2)cc1OC | 1.5 | nt | 19.0 | 5.9 | 0.1
CCOC(=O)c1nc(Nc2ccc(C(C)=O)cc2)c2ccccc2n1 | 82.3* | 0.123 | -20.1 | 0.6 | -0.1
Cc1ccc(C(=O)NNC(=S)NC(=O)COc2ccccc2)cc1 | 23.3 | 94.8* | 96.9* | -8.5 | 0.0
CC(NC(=O)OCc1ccccc1)C(=O)Oc1cc2oc(=O)cc(-c3ccccc3)c2cc1Cl (configuration not stated) | 2.4 | -0.651 | -21.4 | 82.3* | -0.1
Cc1ccsc1/C=N/NC(=O)c1ccc(-n2cccc2)cc1 | -0.6 | nt | -7.1 | -4.7 | 0.1
CCOc1ncccc1C(=O)NNC(=O)c1cccc(S(=O)(=O)N2CCOCC2)c1 | 2.2 | nt | nt | nt | -0.2
CC1CCc2c(sc3ncnc(N4CCOCC4)c23)C1 (configuration not stated) | -2.6 | -0.958 | -2.3 | 87.8* | 0.0
COC(=O)c1ccc(=O)n(-c2ccc(OC)cc2)c1 | 0.7 | 8.16* | -6.8 | -4.7 | 0.1
SMILES | H9c2 protect | KCC2 mod | PHOSPHO1 block | Calb FLC | Efflux pump mplx
C=CCSc1nnc(-c2ccccc2N=Cc2c(C)[nH]n(-c3ccccc3)c2=O)c(=O)[nH]1 | -28.5 | -0.87 | 68.6* | -10.2 | -0.1
Cn1c(=O)[nH]c(=O)c2c1nc(SCCN1CCCCC1)n2CCCc1ccccc1 | 12.7 | 0.544 | 87.7* | nt | 0.1
COc1ccc(OC2C(=O)N(Cc3ccc4c(c3)OCO4)C2c2sccc2C)cc1 (configuration not stated) | -9.0 | -1.18 | -8.6 | 93.3* | 0.0
COc1cccc(/C=N/NC(=O)c2c(C)nc3ccc(Cl)cn23)c1O | 49.5 | nt | 52.2 | 103.5* | 0.0
CC[N+](C)(C)CCN(Cc1ccc(Cl)cc1)c1ccccn1 | -2.0 | nt | 16.2 | -8.3 | 0.0
O=c1c2cc(Cl)ccc2nc(-c2ccc([N+](=O)[O-])cc2)n1O | 7.1 | 49.2* | 30.3 | 3.6 | -0.1
CN(C(=S)NC(=O)CCCOc1ccc(Cl)cc1Cl)c1ccccc1 | -5.5 | 38.5* | 34.9 | 2.0 | -0.1
C/C(=N\Nc1nnc2c3ccccc3n(C)c2n1)c1ccc(C)o1 | 69.6* | -1.39 | -15.9 | 23.2 | 0.0
COc1ccc(Nc2nc(N)nc(CSc3nc(C)cc(C)n3)n2)cc1 | -2.9 | 0.269 | 60.1* | 21.2 | 0.0
C=C(C)CNC(=S)N/N=C1\CCCCc2ccccc21 | -6.2 | 11* | -12.3 | 92.5* | 0.0
Nc1cc(C(=O)OCC(=O)Nc2cccc(S(=O)(=O)N3CCOCC3)c2)ccc1Cl | -17.9 | nt | nt | nt | -0.3
COc1cc(/C=N/NC(=O)c2cccnc2)ccc1OCC(=O)Nc1ccc(C)cc1 | 19.2 | 0.207 | 18.3 | -10.1 | 0.1
CN(C)CCCNC(=O)c1ccc(-c2nc(-c3ccc(Cl)cc3)cs2)cc1 | -19.2 | nt | 20.8 | 100.4* | 0.1
O=C(CN1CCN(S(=O)(=O)c2ccc(Cl)cc2)CC1)NC1CCCC1 | 0.8 | nt | 35.2 | -16.8 | 1.0
O=C(NN1C(=O)C2CC=C(Cl)CC2C1=O)c1ccncc1 (configuration not stated) | -3.8 | -0.683 | 16.8 | 0.6 | 0.3
COc1cc(NC(=O)Cn2cnc3c(OCc4ccccc4)ncnc32)cc(OC)c1OC | -5.6 | nt | nt | nt | 0.1
COC(=O)C(C)NC(=O)C1CCCN1S(=O)(=O)c1cc(C)c(Cl)cc1C (configuration not stated) | 6.7 | -4.34* | -22.1 | -2.8 | 0.0
O=C(CCc1nc2ccccc2c(=O)[nH]1)NCC(=O)Nc1ccc(F)c(F)c1 | 59.3* | nt | nt | 3.6 | 0.0
CCOc1ccc(/C=C2/SC(=O)NC2=S)cc1 | -1.7 | 68.5* | -5.1 | 2.7 | -0.4
Cc1cccc(Cc2nnc(CCC(=O)N3CCCCC3c3nccs3)o2)c1 (configuration not stated) | 6.3 | -0.0947 | -6.4 | 100.2* | 0.1
O=C(O)c1nn(CCOc2ccc(Br)cc2)c(=O)c2ccccc12 | 55.4* | nt | 39.1 | 12.8 | 0.2
COCCNC(=O)C1CCCN(C(=O)c2cncc(Br)c2)CC1 (configuration not stated) | 2.2 | nt | nt | nt | nt
COCc1nnc(NC(=O)c2ccc(S(=O)(=O)N(C)Cc3ccccc3)cc2)o1 | 26.3 | nt | 23.7 | 5.3 | 0.1
Cc1c(N2C(=O)/C(=C\C3CC=CCC3)SC2=S)c(=O)n(-c2ccccc2)n1C (configuration not stated) | 0.0 | -0.458 | -21.9 | 11.3 | -0.1
c1ccc2c(c1)oc1c(NCCCn3ccnc3)ncnc12 | -2.5 | nt | 71.6* | 3.3 | 0.1
CCOc1ccc(NC(=O)COC(=O)CNC(=O)c2ccc(-c3ccccc3)cc2)cc1 | -3.1 | nt | nt | nt | -0.2
CCOC(=O)C1=C(C)Nc2ccccc2N=C1NC(=O)c1oc2ccccc2c1COC | 85.6* | nt | nt | nt | -0.1
